Shown are actives, neighbours in structure and some others; about 4.1% of the full set was active somewhere.
BoNT A protease: inhibitors of Botulinum neurotoxin A light chain protease. multiplex microsphere protease substrate cleavage, flow cytometry. inhibition, % at 10 µM. actives 0.17% (n = 360,000). AID 588499
Autofluor counter: counter-screen for toxin protease inhibitors: compound fluorescence. AID 624483. compound autofluorescence counterscreen, microsphere flow cytometry; stronger effect = higher value. actives 3.1% (n = 360,000). fluorescence intensity (test concentration not listed); in the data active = fluorescence intensity above about 16000; inconclusive = no clear call, values can overlap the other calls
VHR inh abs: inhibitors of human VHR1 phosphatase (DUSP3) | inhibition, % at 13.3 µM | P51452 | actives 0.52% (n = 290,000) | AID 1654 | recombinant VHR phosphatase, pNPP absorbance; in the data active = inhibition above about 50%
Target sequence (P51452 whole entry, looked up): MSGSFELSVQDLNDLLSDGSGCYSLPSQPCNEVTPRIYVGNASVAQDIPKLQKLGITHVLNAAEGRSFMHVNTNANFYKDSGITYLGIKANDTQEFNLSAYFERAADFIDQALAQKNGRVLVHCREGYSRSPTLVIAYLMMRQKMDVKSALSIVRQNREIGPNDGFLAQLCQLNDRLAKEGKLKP
Anthrax LF inh2: anthrax lethal factor protease inhibition; P15917; multiplex microsphere protease cleavage assay, LF; inhibition, % at 10 µM; actives 0.12% (n = 360,000)
MazF activator: activators of E. coli MazEF toxin-antitoxin RNase | P0AE70 | FAM/BHQ RNA-DNA oligo cleavage fluorescence, 5 h | activation, % at 20 µM | actives 0.32% (n = 350,000); in the data active = activation above about 50%
Target sequence (P0AE70 whole entry, looked up): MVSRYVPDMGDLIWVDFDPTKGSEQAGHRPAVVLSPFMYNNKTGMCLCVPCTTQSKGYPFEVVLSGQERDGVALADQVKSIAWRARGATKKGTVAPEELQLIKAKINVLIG
BoNT-F LC inh: blocks Botulinum neurotoxin F light chain protease; actives 0.22% (n = 360,000); Multiplex microsphere protease cleavage assay, flow cytometry; inhibition, % at 10 µM; AID 588497; in the data active = inhibition above about 35%, passing the limit was not always enough; inconclusive = no clear call, values can overlap the other calls
Of the large screens only hits and unclear results are named; the others gave an inactive call. Rule as the data show it, unless noted: active = inhibition above about 30%; inconclusive = no clear call, values can overlap the other calls; inactive = below that.

Cc1nn(-c2ccccc2)c(Cl)c1C(=O)NNC(=O)c1ccccc1O	none (no result: VHR inh abs)
Cc1ccc(C)c(OCCn2cc(/C=C(\C#N)C(=O)NCc3cccs3)c3ccccc32)c1	Autofluor counter 22488
CC1CCCN(S(=O)(=O)c2ccc(NC(=O)C3CCN(C(=O)C(C)(C)C)CC3)cc2)C1 (configuration not stated)	none (no result: VHR inh abs)
CCC(=O)Nc1c(-c2cccs2)c(=O)c2ccccc2n1C	none
CC(=O)Nc1nc(-c2ccc(Cl)cc2)nc(C)c1C(C)=O	BoNT-F LC inh 35.4
CCCC(=O)Nc1ccc(C(=O)NNC(=O)c2cccs2)cc1	Autofluor counter 22535
CCn1c(=O)n(CC)c2cc(N3CCCC3)c(NC(=O)c3c(F)cccc3F)cc21	VHR inh abs 57
O=C(Oc1ccc(N(Cc2cccs2)C2=NS(=O)(=O)c3ccccc32)cc1)c1ccc(Cl)cc1	none
CC(C)(C)NC(=O)CN(C(=O)Cn1nnc(-c2ccccc2F)n1)c1cccc2c1CCCC2	Autofluor counter 17013
CCOC(=O)c1nnn(-c2nonc2N)c1CSc1ccc(C)cc1	none
O=C(C1CCN(S(=O)(=O)c2cccs2)CC1)N1CCN(c2ccccc2)CC1	Autofluor counter 16746
O=C(N/N=C/c1ccc(Cl)cc1Cl)c1cccc(F)c1	Autofluor counter 22364
COc1ccc(N(CC(=O)Nc2cccc(C)c2C)S(=O)(=O)c2c(C)n[nH]c2C)cc1	BoNT A protease inconclusive, Autofluor counter 20057
CN1CCN(C(=O)C(=O)c2cn(CC(=O)N3CCCCCC3)c3ccccc23)CC1	Anthrax LF inh2 36 (no result: VHR inh abs)
CCOC(=O)c1[nH]c2ccc(OC)cc2c1NC(=O)c1nonc1C	none
O=C1NC[C@@H](CCCCN2CCN(CCc3ccccc3)C(=O)C2=O)N(CC2CCCCC2)C1=O	none (no result: VHR inh abs, MazF activator)
Cc1ccc(S(=O)(=O)NC(=NCC(=O)O)c2ccc(F)cc2)cc1	Autofluor counter 25722
O=C(CSc1nnc(-c2ccc(Br)cc2)o1)Nc1cccc2ccccc12	Autofluor counter 23146
Cc1cc2oc(=O)cc(CN3CCOCC3)c2cc1Cl	VHR inh abs 54
N#C/C(=C/c1ccc(-c2ccc(S(N)(=O)=O)cc2)o1)C(=O)Nc1ccccc1	MazF activator 101
Cn1nc(C(F)(F)F)c(/C=N/OC(=O)c2ccc(Cl)cc2)c1Cl	none
CC12CCC(C(=O)NCc3ccc(Cl)cc3)(OC1=O)C2(C)C (configuration not stated)	Autofluor counter 21504
Cc1ccc(Nc2nc(Cl)c(C=O)s2)cc1Cl	MazF activator 52.7
CN1CCC(=O)N([C@H](CN=[N+]=[N-])Cc2ccccc2)CC1	none
O=C(Nc1nccs1)c1cn2ccccc2n1	none
Cn1nc(C(C)(C)C)cc1NC(=O)C1(C)CCN1C(=O)Cc1ccc(-c2ccccc2)cc1 (configuration not stated)	none (no result: VHR inh abs, MazF activator)
CS(=O)(=O)N1CCN(C(=O)c2ccc(Br)s2)CC1	Autofluor counter 20324
Cc1ccc(-c2noc(CN(C(=O)Cc3ccccc3)C(C)C)n2)cc1	BoNT A protease inconclusive, Autofluor counter 19931
COc1ccc(C(CNC(=O)c2ccc(OCc3c(C)noc3C)cc2)N2CCCC2)cc1 (configuration not stated)	Autofluor counter 17256 (no result: VHR inh abs)
O=C(NCc1cccc(C(F)(F)F)c1)c1ccc2sc(C3=C[C@@H](O)[C@@H](O)[C@@H](CO)O3)nc2c1	none (no result: VHR inh abs, MazF activator)
Cc1nc(-c2cccc(NS(=O)(=O)c3cccc4ccccc34)c2)cs1	BoNT A protease inconclusive, Autofluor counter 22200
CCN1C(=O)c2ccc(C(=O)NCc3ccc4c(c3)OCO4)cc2C1=O	Autofluor counter 16137
CCN1/C(=C\C=C\C2=[N+](CC)c3ccccc3C2(C)C)C(C)(C)c2ccccc21	BoNT A protease 92
Cc1cc(-c2ccc(S(=O)(=O)N3CCCCC3)s2)on1	none
O=C1c2oc3ccc(Br)cc3c(=O)c2C(c2cccnc2)N1Cc1ccco1 (configuration not stated)	none (no result: BoNT A protease, Autofluor counter, Anthrax LF inh2, MazF activator, BoNT-F LC inh)
O=C(c1cccs1)N1CCc2ccccc21	Autofluor counter 21871
O=C(NNC(=S)Nc1ccccc1)c1cccs1	none
CCc1nnc(SCC(=O)Nc2ccc(NC(C)=O)cc2)n1-n1cccc1	BoNT-F LC inh inconclusive (no result: VHR inh abs)
NNc1nc(-c2ccccc2)cc(-c2ccccc2O)n1	BoNT A protease inconclusive, Autofluor counter 22292
Cc1cc2occ(CC(=O)Nc3nccs3)c2cc1C(C)C	BoNT A protease inconclusive, Autofluor counter 22242
O=C(C(=O)N1CCN(c2ccccc2)CC1)c1cn(CC(=O)N2CCCCCC2)c2ccccc12	none
COc1ccccc1CNC(=O)C(Cc1ccccc1)NC(=O)c1ccccc1 (configuration not stated)	none (no result: VHR inh abs)
COc1cc(S(=O)(=O)N2CCOCC2)ccc1NC(=O)COC(=O)c1ccc(Cl)nc1	none (no result: VHR inh abs)
COc1ccc(CCNC(=O)CSc2ccccn2)cc1	none
COc1ccc(/C(C)=C2\SC(=S)N(CCC(=O)O)C2=O)cc1	Autofluor counter 20765
O=C(/C=C/c1ccccc1[N+](=O)[O-])N1CCc2ccccc2C1	BoNT-F LC inh inconclusive
Nc1ccc(C(O)(C(F)(F)F)C(F)(F)F)cc1	Autofluor counter 16402
Cc1ccc(NC(=S)NC(=O)C2CCCCC2)c(Br)c1	none (no result: VHR inh abs)
COCCN(CC(=O)Nc1cccc(C)c1C)C(=O)C1CCN(S(=O)(=O)c2ccccc2)CC1	none (no result: VHR inh abs)
CCOCCc1nnc(NC(=O)Cc2ccc(Br)cc2)s1	Autofluor counter 23584
CN(C)C(=O)c1ccc(NC(=O)c2cc(-n3cnnc3)ccc2Cl)cc1	none
O=C(CN1C(=O)NC2(CCCC2)C1=O)N1CCN(C(=O)c2ccco2)CC1	Autofluor counter 19470
O=C(CSc1nc(C2CC2)nc2ccccc12)N1c2ccccc2Sc2ccc(C(F)(F)F)cc21	Autofluor counter 21370
CC(=O)c1nn(-c2ccccc2)cc1C(=O)c1cccc(Br)c1	none
Cc1cc2n(n1)C(c1ccc3c(c1)OCO3)Nc1ccccc1-2 (configuration not stated)	Autofluor counter 21039
O=c1[nH]c2cc3c(cc2cc1C(c1nnnn1C1CCCCC1)N1CCSCC1)OCCO3 (configuration not stated)	Autofluor counter 22680
N#Cc1cnc(SCC(=O)Nc2ccccc2C(F)(F)F)nc1N	BoNT A protease inconclusive, Autofluor counter 17110
CC(/C=N/NC(=O)Cc1cccn1C)=C\c1ccco1	BoNT A protease inconclusive, Autofluor counter 22954
COC(=O)c1ccc(-n2cncn2)c(F)c1	BoNT A protease inconclusive, Autofluor counter 23526
O=C(NCc1ccc(Cl)cc1)C1CCN(S(=O)(=O)c2ccc(N3CCCC3=O)cc2)CC1	none
S=c1[nH]nc(-c2ccc3ccccc3n2)n1-c1ccccc1	none
CCC(C)NC(=O)C1CC(=O)N(CCc2ccc(F)cc2)C1 (configuration not stated)	none
Cn1c(SCc2nc3ccccc3[nH]2)nnc1-c1cccnc1	BoNT A protease inconclusive, Autofluor counter 20145
CCOC(=O)c1ccc(NC(=O)COc2ccc(S(=O)(=O)NC(C)CC)cc2)cc1 (configuration not stated)	none
COc1ccc(Cl)cc1S(=O)(=O)Nc1ccc(Cl)cn1	none (no result: VHR inh abs)
